Values joined by “and” are separate entries in the source; they are usually repeats but may differ in a detail not shown here. Equal entries are not always repeated. The whole screen tested about 5,500 compounds, of which about 2,000 (36%) were called active. Roughly 18% stayed inconclusive and do not appear here. Cut-off read from the data, not from the text of the source: active = normalized growth mostly below about 0.91 (no sharp cut-off); inconclusive = no clear call, values can overlap the other calls; inactive = mostly above about 0.92. This is one part of the list.
Experiment: chemical genetic growth profiling, strain panel (AID 1159580);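 note: tested at 20 µM; growth read once vehicle control cultures reached saturation at 30 °C; 1 = growth at the plate median or of vehicle wells; lower values mean less growth of the strain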
Conditions: S. cerevisiae deletion strains, growth OD
[1] = locus YHR030C, strain SLT2, hits give low values
[2] = locus YHR079C, strain IRE1, hits give low values
[3] = locus YJL095W, strain BCK1, hits give low values
[4] = locus YJR066W, strain TOR1, hits give low values
[5] = locus YLR113W, strain HOG1, hits give low values
[6] = locus YNL183C, strain NPR1, hits give low values
[7] = locus YOR231W, strain MKK1, hits give low values
[8] = locus YPL256C, strain CLN2, hits give low values

Measured: normalized growth

CC(=O)OC(C)C[N+](C)(C)C (stereo not drawn)
inactive: locus YAL013W, strain DEP1, hits give low values 1.02 and 1 | locus YAL021C, strain ccr4, hits give low values 1 | locus YAL026C, strain drs2, hits give low values 1 | locus YAL030W, strain snc1, hits give low values 1 | locus YAL040C, strain CLN3, hits give low values 0.999 | locus YBL061C, strain skt5, hits give low values 1.01 | locus YBR009C, strain hhf1, hits give low values 1 | locus YBR021W, strain FUR4, hits give low values 1.03 | locus YBR023C, strain chs3, hits give low values 1 | locus YBR171W, strain sec66, hits give low values 0.994 | locus YBR229C, strain ROT2, hits give low values 1.01 | locus YBR231C, strain swc5, hits give low values 0.991 | locus YBR279W, strain paf1, hits give low values 1 | locus YCL011C, strain gbp2, hits give low values 1.01 | locus YCL016C, strain dcc1, hits give low values 1.01 | locus YCL029C, strain bik1, hits give low values 1.01 | locus YCL061C, strain MRC1 (second series), hits give low values 1 | locus YCL069W, strain vba3, hits give low values 1 | locus YCR088W, strain abp1, hits give low values 1.01 | locus YDL005C, strain med2, hits give low values 1.02 | locus YDL035C, strain GPR1, hits give low values 1.03 | locus YDL040C, strain nat1, hits give low values 1 | locus YDL074C, strain BRE1, hits give low values 1.01 | locus YDL101C, strain DUN1, hits give low values 1 | locus YDL134C, strain PPH21, hits give low values 1.02 | locus YDL185W, strain tfp1, hits give low values 1.02 | locus YDL192W, strain arf1, hits give low values 1.02 | locus YDR001C, strain nth1, hits give low values 0.993 | locus YDR069C, strain doa4, hits give low values 0.988 | locus YDR101C, strain arx1, hits give low values 0.996 | locus YDR137W, strain rgp1, hits give low values 0.99 | locus YDR150W, strain NUM1, hits give low values 1.02 and 0.997 | locus YDR159W, strain sac3, hits give low values 1 | locus YDR162C, strain NBP2, hits give low values 1.05 | locus YDR195W, strain ref2 0.982 | locus YDR297W, strain sur2, hits give low values 1 | locus YDR318W, strain mcm21, hits give low values 1.01 | locus YDR334W, strain swr1, hits give low values 0.997 | locus YDR335W, strain msn5, hits give low values 0.998 | locus YDR363W, strain ESC2, hits give low values 0.965 | locus YDR388W, hits give low values 1.02 | locus YDR392W, strain spt3, hits give low values 1 | locus YDR502C, strain sam2, hits give low values 1.01 | locus YEL003W, strain gim4, hits give low values 1.01 | locus YEL037C, strain rad23, hits give low values 1 | locus YEL061C, strain CIN8 (second series), hits give low values 0.995 | locus YEL061C, strain CIN8, hits give low values 1.01 | locus YER002W, strain NOP16, hits give low values 0.981 | locus YER015W, strain faa2, hits give low values 0.988 | locus YER016W, strain bim1, hits give low values 0.994 | locus YER110C, hits give low values 1.02 | locus YER111C, strain swi4, hits give low values 1.01 | locus YER155C, strain BEM2 (second series), hits give low values 0.992 | locus YER155C, strain BEM2, hits give low values 1.01 | locus YER167W, strain BCK2, hits give low values 1.02 | locus YFR010W, strain ubp6, hits give low values 0.989 | locus YGL078C, strain dbp3, hits give low values 1.02 | locus YGL086W, strain mad1, hits give low values 1 | locus YGL167C, strain pmr1, hits give low values 1.01 | locus YGL173C, strain kem1, hits give low values 1 | locus YGL227W, strain vid30, hits give low values 0.986 | locus YGL240W, strain doc1, hits give low values 0.985 | locus YGL248W, strain PDE1, hits give low values 0.99 | locus YGL253W, strain hxk2, hits give low values 1 | locus YGR135W, strain pre9, hits give low values 1.06 | locus YGR252W, strain gcn5, hits give low values 1.04 | locus YHR013C, strain ard1, hits give low values 1.02 | locus YHR027C, strain rpn1, hits give low values 1 | [1] 1.01 and 1.02 | locus YHR079C, strain IRE1 (second series), hits give low values 1.01 | [2] 1 | locus YHR094C, strain hxt1, hits give low values 1.02 | locus YHR129C, strain ARP1, hits give low values 1 | locus YHR142W, strain chs7, hits give low values 1.01 | locus YHR200W, strain rpn10, hits give low values 1.02 | locus YIL066C, strain RNR3, hits give low values 1.02 | locus YIL073C, strain SPO22, hits give low values 1.13 | locus YIL125W, strain kgd1, hits give low values 1.01 | locus YIR030C, strain dcg1, hits give low values 1.01 | locus YJL092W, strain hpr5, hits give low values 0.993 | locus YJL095W, strain BCK1 (second series), hits give low values 1.01 | [3] 1.02 and 1.03 | locus YJL115W, strain asf1, hits give low values 0.995 | locus YJL129C, strain trk1, hits give low values 0.987 | locus YJL134W, strain LCB3, hits give low values 1.01 | locus YJL154C, strain vps35, hits give low values 1.01 | locus YJL164C, strain tpk1, hits give low values 1.01 | locus YJL166W, strain qcr8, hits give low values 0.976 | locus YJL168C, strain set2, hits give low values 1.01 | locus YJL187C, strain SWE1 (second series), hits give low values 1.02 | locus YJL187C, strain SWE1, hits give low values 1.01 | locus YJR043C, strain POL32, hits give low values 1.02 | [4] 0.985 | locus YJR075W, strain HOC1, hits give low values 1.02 | locus YKL009W, strain mrt4, hits give low values 1.04 | locus YKL068W, hits give low values 1.02 | locus YKL085W, strain MDH1 (second series), hits give low values 1.01 | locus YKL085W, strain MDH1, hits give low values 1.01 | locus YKL160W, strain elf1, hits give low values 0.987 | locus YKL190W, strain CNB1, hits give low values 1.02 | locus YKR001C, strain vps1, hits give low values 1.02 | locus YKR026C, strain gcn3, hits give low values 0.985 | locus YKR091W, strain srl3, hits give low values 0.996 | locus YLL001W, strain dnm1, hits give low values 0.97 | locus YLL026W, hits give low values 0.989 | locus YLL041C, strain sdh2, hits give low values 1.01 | locus YLR027C, strain aat2, hits give low values 0.989 | locus YLR039C, strain RIC1, hits give low values 1.06 | locus YLR058C, strain SHM2, hits give low values 1.01 | locus YLR102C, strain apc9, hits give low values 1 | [5] 0.981 | locus YLR221C, strain rsa3, hits give low values 1 | locus YLR258W, strain gsy2, hits give low values 1 | locus YLR262C, strain YPT6 (second series), hits give low values 0.994 | locus YLR262C, strain YPT6, hits give low values 1.05 | locus YLR268W, strain sec22, hits give low values 1.01 | locus YLR320W, strain mms22, hits give low values 0.999 | locus YLR330W, strain CHS5, hits give low values 1.01 | locus YLR342W, strain FKS1 (second series), hits give low values 1.05 | locus YLR342W, strain FKS1, hits give low values 1 | locus YLR357W, strain rsc2, hits give low values 0.981 | locus YLR370C, strain arc18, hits give low values 1 | locus YLR371W, strain rom2, hits give low values 1.01 | locus YLR384C, strain iki3, hits give low values 0.996 | locus YLR418C, strain cdc73, hits give low values 1.06 | locus YML016C, strain PPZ1, hits give low values 0.999 | locus YML032C, strain rad52, hits give low values 1.01 | locus YML120C, strain ndi1, hits give low values 1 | locus YML124C, strain tub3, hits give low values 1.01 | locus YMR058W, strain fet3, hits give low values 0.991 | locus YMR078C, strain ctf18, hits give low values 1.02 | locus YMR125W, strain sto1, hits give low values 0.993 | locus YMR129W, hits give low values 0.993 | locus YMR205C, strain PFK2, hits give low values 1 | locus YMR223W, strain ubp8, hits give low values 1.07 | locus YMR231W, strain pep5, hits give low values 0.994 | locus YMR307W, strain GAS1, hits give low values 1.03 | locus YNL067W, strain RPL9B, hits give low values 1.02 | locus YNL071W, strain lat1, hits give low values 0.999 | locus YNL153C, strain GIM3, hits give low values 1.01 | locus YNL175C, strain NOP13, hits give low values 1.01 | [6] 0.969 | locus YNL197C, strain WHI3, hits give low values 1 | locus YNL209W, strain ssb2, hits give low values 1 | locus YNL224C, strain SQS1, hits give low values 0.983 | locus YNL233W, strain BNI4, hits give low values 1.01 | locus YNL248C, strain rpa49, hits give low values 0.988 | locus YNL250W, strain rad50, hits give low values 1.05 | locus YNL271C, strain bni1, hits give low values 1.02 | locus YNL298W, strain CLA4, hits give low values 1.02 | locus YNL307C, strain MCK1, hits give low values 1.03 | locus YNL322C, strain KRE1 (second series), hits give low values 1.01 | locus YNL322C, strain KRE1, hits give low values 1.01 | locus YNR049C, strain mso1, hits give low values 1.01 | locus YNR052C, strain pop2, hits give low values 1.01 | locus YOL012C, strain htz1 1.09 | locus YOL147C, strain pex11, hits give low values 1.02 | locus YOR001W, strain rrp6, hits give low values 0.987 | locus YOR061W, strain CKA2, hits give low values 1.01 | locus YOR069W, strain VPS5, hits give low values 1.01 | locus YOR070C, strain gyp1, hits give low values 1 | locus YOR080W, strain dia2, hits give low values 1.01 | locus YOR083W, strain WHI5 (second series), hits give low values 1 | locus YOR083W, strain WHI5, hits give low values 0.977 | locus YOR106W, strain vam3, hits give low values 0.994 | locus YOR136W, strain idh2, hits give low values 1.01 | locus YOR144C, strain elg1, hits give low values 1.01 | locus YOR184W, strain ser1, hits give low values 1.02 | [7] 0.947 | locus YOR265W, strain rbl2, hits give low values 1 | locus YOR270C, strain vph1, hits give low values 1.02 | locus YOR290C, strain snf2, hits give low values 0.989 | locus YOR316C, strain cot1, hits give low values 1.01 | locus YPL051W, strain arl3, hits give low values 0.999 | locus YPL055C, strain LGE1, hits give low values 1.02 | locus YPL078C, strain atp4, hits give low values 0.981 | locus YPL106C, strain sse1, hits give low values 1.01 | locus YPL240C, strain hsp82, hits give low values 1 | locus YPL241C, strain CIN2, hits give low values 1 | [8] 1.03 | locus YPR119W, strain clb2, hits give low values 1.01 | locus YPR141C, strain kar3, hits give low values 1.01 | locus YPR163C, strain tif3, hits give low values 1.02 | locus YPR167C, strain met16, hits give low values 1.01 | strain wtn01, hits give low values 1

CCC(=O)O[C@H](CC(=O)O)C[N+](C)(C)C
inactive: [1] 1.02 | [2] 1.05 | [3] 1.05 | [4] 0.967 | [5] 1.02 | [6] 0.988 | [7] 1.04 | [8] 1.04

— PubChem BioAssay AID1159580 (chemical genetic matrix, 2015)
